Test results taken from PubChem BioAssay (Tox21).
“And” between values parts separate entries of the source, which are not always exact repeats. Identical values can stand only once. Results filed as inconclusive are left out. More than one record can exist for a structure, and the calls need not agree. The source made the active and inactive calls. Unless noted, calls follow the shape of the dose curve; as a rule, active = well fitted curve in the direction sought with a large enough effect in the repeat runs; inconclusive = weak or mixed curves; inactive = no such curve, though single readings can be large; an effect the other way counts as inactive or inconclusive.

What was measured:
[1] = qHTS assay for small molecule agonists of the p53 signaling pathway (AID 651631; calls by dose curve; also: nearly all actives have a fitted effect of over 15% in size; also: potency is read from the fitted curve at half-maximal effect)
Outline: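 Agonist mode screen using a stably integrated beta-lactamase gene under p53 response elements in HCT-116 cells. Compound exposure lasts 16 h at 37 °C; fluorescence intensity is measured following 2 h FRET substrate loading.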

[2] = qHTS assay for small molecules that induce genotoxicity in human embryonic kidney cells expressing luciferase-tagged ATAD5 (AID 651632); also: nearly all actives have a fitted effect of over 15% in size
Outline: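 HEK293T cells carrying a luciferase reporter tagged to ATAD5 were exposed to compound or DMSO vehicle for 16 hr at 37C, 5% CO2. Amplite was added, and after 30 min at room temperature luciferase activity was read as a marker of ATAD5 induction.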

[3] = qHTS assay for small molecule agonists of the p53 signaling pathway - cell viability (AID 651633; calls by dose curve; also: nearly all actives have a fitted effect of over 30% in size; also: potency is read from the fitted curve at half-maximal effect;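 as to activity change, negative = cytotoxicity: p53RE-bla HCT reporter cells with a stable beta-lactamase p53 reporter; series mostly up to about 83 µM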)
Outline: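 Viability counter-read: CellTiter-Glo luminescence (30 min, room temperature) in the same p53RE-bla plates. These plates had been exposed to compounds for 16 h at 37 C.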

[4] = qHTS assay for small molecules that induce genotoxicity in human embryonic kidney cells expressing luciferase-tagged ATAD5 - cell viability (AID 651634; calls by dose curve; also: nearly all actives have a fitted effect of over 25% in size)
Outline: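 HEK293T cells expressing luciferase-tagged ATAD5 were exposed to compound or DMSO for 15.5 hr at 37C, 5% CO2. Viability was then read as live-cell protease activity by CellTiter-Fluor fluorescence after 30 min at 37C.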

[5] = qHTS assay for small molecule disruptors of the mitochondrial membrane potential - cell viability (AID 720634; calls by dose curve;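 also: human HepG2 liver cancer cells; series mostly up to about 83 µM; nearly all actives have a fitted effect of over 20% in size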)
Outline: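 HepG2 cells seeded overnight at 37 C, then exposed to compound or DMSO for 1 hr at 37 C, 5% CO2. m-MPI dye added, then CellTiter-Glo for 30 min at room temperature; viability read as ATP luminescence.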

[6] = qHTS assay for small molecule disruptors of the mitochondrial membrane potential (AID 720635)
Outline: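 Mitochondrial membrane potential tracked with Mito-MPS dye, red aggregates (ex 540/em 590 nm) against green monomers (ex 490/em 535 nm). Compound treatment 1 hr at 37C, dye 30 min in HepG2.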

[7] = qHTS assay to test for compound auto fluorescence at 590 nm (red) in HepG2 cells (AID 720674)
Outline: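 We screened compounds on adherent HepG2 cells, incubating them for an hour at 37 C in 5% CO2 before reading emission at 590 nm under 540 nm excitation; values reflect equivalence to Rose Bengal sodium fluorescence.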

[8] = qHTS assay to test for compound auto fluorescence at 535 nm (green) in HepG2 cells (AID 720675)
[9] = qHTS assay to test for compound auto fluorescence at 460 nm (blue) in HEK293 cells (AID 720678)
Outline: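 Cells were seeded and left to adhere for 4-5 hr at 37C. Compounds were then pin-transferred. After an overnight incubation at 37C under 5% CO2, intrinsic fluorescence at 405/460 nm was measured and referenced to triamterene.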

[10] = qHTS assay to test for compound auto fluorescence at 590 nm (red) in HEK293 cells (AID 720679)
Outline: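 Each well held 2,000 HEK293 cells in medium containing 10% dialyzed FBS. Following 4-5 hr attachment at 37C, 23 nL test compound or DMSO was added; plates sat overnight, and red fluorescence (540/590nm) was recorded.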

[11] = qHTS assay to test for compound auto fluorescence at 535 nm (green) in HEK293 cells (AID 720680)
[12] = qHTS assay to test for compound auto fluorescence at 460 nm (blue) in HEK293 cell free culture (AID 720681)
Outline: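 Blue fluorescence (Ex 405/Em 460 nm, triamterene-equivalent) was read immediately after pin transfer of compound or DMSO into medium (DMEM, 10% FBS) without cells.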

[13] = qHTS assay to test for compound auto fluorescence at 535 nm (green) in HEK293 cell free culture (AID 720682)
Outline: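 No cells present: wells hold DMEM supplemented with 10% FBS, into which compound or vehicle is pinned. Green emission is then recorded (485 nm excitation, 535 nm emission) and scaled to fluorescein.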

[14] = qHTS assay to test for compound auto fluorescence at 590 nm (red) in HEK293 cell free culture (AID 720683)
Outline: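 Red-channel autofluorescence of compounds in culture medium (DMEM, 10% FBS), no cells, measured at 540/590 nm. Rose Bengal sodium is the reference fluorophore for equivalence.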

[15] = qHTS assay to test for compound auto fluorescence at 590 nm (red) in HepG2 cell free culture (AID 720684)
Outline: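 Steps: dispense MEM/10% FBS medium, no cells; pin compound or DMSO vehicle; read red channel, Ex/Em 540/590 nm. Output given as Rose Bengal sodium equivalents.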

[16] = qHTS assay to test for compound auto fluorescence at 460 nm (blue) in HepG2 cell free culture (AID 720685)
Outline: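 Compound (23 nL) or DMSO pinned into cell-free MEM with 10% FBS; blue fluorescence read at 405/460 nm excitation/emission, expressed as auto-fluorescence equivalency to triamterene.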

[17] = qHTS assay to test for compound auto fluorescence at 535 nm (green) in HepG2 cell free culture (AID 720686)
[18] = qHTS assay to test for compound auto fluorescence at 460 nm (blue) in HepG2 cells (AID 720687)
Outline: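 Blue-channel autofluorescence (Ex/Em 405/460 nm, triamterene-equivalent) was measured after 1 hr compound exposure at 37 C, 5% CO2. Cells were HepG2, plated overnight at 37 C in MEM plus 10% FBS.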

[19] = target: Glucocorticoid receptor (Homo sapiens) (UniProt P04150); test: qHTS assay to identify small molecule agonists of the glucocorticoid receptor (GR) signaling pathway (AID 720691; active = well fitted activation curve with a large enough effect in the signal ratio in the repeat runs, not every such curve was filed as active; the % refers to the signal ratio)
Outline: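 GR-bla HeLa cells (beta-lactamase reporter under glucocorticoid response element) were plated 4 h at 37 C/5% CO2, given compounds in DMSO, and incubated 18 h at 37 C. LiveBLAzer B/G FRET substrate was added for 2 h at room temperature, then fluorescence intensity read.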

[20] = target: Glucocorticoid receptor (Homo sapiens) (UniProt P04150); test: qHTS assay to identify small molecule antagonists of the glucocorticoid receptor (GR) signaling pathway (AID 720692; active = well fitted inhibition curve with a large enough effect in the signal ratio in the repeat runs, not every such curve was filed as active; the % refers to the signal ratio)
Outline: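 GR-bla HeLa cells (beta-lactamase reporter under glucocorticoid response element) were pre-plated 4 h at 37 C, treated with compounds plus 5 nM dexamethasone (final) for 18 h, then read by LiveBLAzer B/G FRET fluorescence after 2 h.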
% is scaled to controls: 0 for no effect and ±100 for the full control effect.

Glucocorticoid receptor (Homo sapiens), sequence (P04150 whole entry, looked up): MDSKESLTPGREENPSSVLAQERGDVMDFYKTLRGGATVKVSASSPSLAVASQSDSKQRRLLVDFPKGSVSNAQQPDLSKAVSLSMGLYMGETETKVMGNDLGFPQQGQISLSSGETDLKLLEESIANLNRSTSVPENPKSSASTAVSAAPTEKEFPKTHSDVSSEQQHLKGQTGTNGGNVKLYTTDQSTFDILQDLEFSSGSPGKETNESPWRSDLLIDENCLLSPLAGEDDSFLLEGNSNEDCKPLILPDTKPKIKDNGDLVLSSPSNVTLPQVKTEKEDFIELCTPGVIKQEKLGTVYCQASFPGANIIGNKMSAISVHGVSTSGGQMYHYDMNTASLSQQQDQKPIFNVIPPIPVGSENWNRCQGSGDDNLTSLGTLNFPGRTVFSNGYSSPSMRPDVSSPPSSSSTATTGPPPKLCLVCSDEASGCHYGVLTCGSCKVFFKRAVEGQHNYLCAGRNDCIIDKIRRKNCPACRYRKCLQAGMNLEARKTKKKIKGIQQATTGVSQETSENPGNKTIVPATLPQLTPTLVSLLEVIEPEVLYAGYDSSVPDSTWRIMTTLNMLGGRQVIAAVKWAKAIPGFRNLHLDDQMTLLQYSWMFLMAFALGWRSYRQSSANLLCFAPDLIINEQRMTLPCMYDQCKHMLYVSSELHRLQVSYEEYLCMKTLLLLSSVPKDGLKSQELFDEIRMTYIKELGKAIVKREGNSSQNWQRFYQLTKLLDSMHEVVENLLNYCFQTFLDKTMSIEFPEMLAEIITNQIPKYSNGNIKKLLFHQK

COc1cc(C)ccc1O
inactive: Potency [1] | Potency [2] | Potency [3] | Potency [4] | Potency [5] | Potency [6] | Potency [7] | Potency [8] | Potency [9] | Potency [10] | Potency [11] | Potency [12] | Potency [13] | Potency [14] | Potency [15] | Potency [16] | Potency [17] | Potency [18] | Potency [19]

CCCCCCCC/C=C\CCCCCCCCN
inactive: Potency [1] | Potency [2] | Potency [3] | Potency [4] | Potency [5] | Potency [6] | Potency [7] | Potency [8] | Potency [9] | Potency [10] | Potency [11] | Potency [12] | Potency [13] | Potency [14] | Potency [15] | Potency [16] | Potency [17] | Potency [18]

CN(C)Cc1ccccc1O
inactive: Potency [1] | Potency [2] | Potency [3] | Potency [4] | Potency [5] | Potency [6] | Potency [7] | Potency [8] | Potency [9] | Potency [11] | Potency [12] | Potency [13] | Potency [14] | Potency [15] | Potency [16] | Potency [17] | Potency [19]

CCCCC/C=C\C/C=C\CCCCCCCC(=O)O
inactive and 68.6 µM (active): Potency [1]
inactive: Potency [2] | Potency [4] | Potency [5] | Potency [6] | Potency [7] | Potency [8] | Potency [9] | Potency [10] | Potency [11] | Potency [12] | Potency [13] | Potency [14] | Potency [15] | Potency [16] | Potency [17] | Potency [18]
inactive and 54.5 µM (active): Potency [3]

Cc1nc(-c2ccc(Cl)cc2)oc1COC(C)(C)C(=O)O
inactive: Potency [1] | Potency [2] | Potency [3] | Potency [4] | Potency [5] | Potency [6] | Potency [7] | Potency [8] | Potency [9] | Potency [10] | Potency [11] | Potency [12] | Potency [13] | Potency [14] | Potency [15] | Potency [16] | Potency [17] | Potency [18] | Potency [19] | Potency [20]

CC(C)(C)CC(C)(C)c1ccc(Nc2ccc(C(C)(C)CC(C)(C)C)cc2)cc1
inactive: activation [1] -6.72% [at 8.3 µM] | activation [2] 2.9% [at 8.08 µM] | activity change, negative = cytotoxicity [3] -13.1% [at 8.08 µM] | activity, negative = cytotoxicity [4] 13.9% [at 8.08 µM] | activity change, negative = cytotoxicity [5] 4.18% [at 8.08 µM] | ratio activity, negative = MMP loss [6] 34.3% [at 8.08 µM] | fluorescence, relative to Rose Bengal [7] 0.212% [at 3.72 µM] | fluorescence, % of fluorescein control [8] 0.0549% [at 3.72 µM] | fluorescence, % of triamterene [9] -0.186% [at 3.72 µM] | fluorescence, % of fluorescent control [10] -0.94% [at 3.72 µM] | fluorescence, % of fluorescein [11] -0.0015% [at 3.72 µM] | activity change [13] 0.0494% [at 3.72 µM, stronger effect = higher value] | fluorescence, % of fluorescent control [14] 0.0404% [at 3.72 µM] | fluorescence, % of Rose Bengal [15] 0.189% [at 3.72 µM] | fluorescence, % of fluorescent control [16] 0.0515% [at 3.72 µM] | fluorescence, % of fluorescein control [17] 0.0526% [at 3.72 µM] | activation [19] -1.13% [at 6.9 µM] | activity change, negative = inhibition [20] -25.8% [at 7.04 µM]

CCC(CC)C(C)CCOC(C)=O (stereo not drawn)
inactive: Potency [1] | Potency [2] | Potency [3] | Potency [4] | Potency [5] | Potency [6] | Potency [7] | Potency [8] | Potency [9] | Potency [10] | Potency [11] | Potency [12] | Potency [13] | Potency [14] | Potency [15] | Potency [16] | Potency [17] | Potency [18]

CC(C)CCOC(=O)/C=C/c1ccccc1
inactive: Potency [1] | Potency [2] | Potency [3] | Potency [4] | Potency [5] | Potency [6] | Potency [7] | Potency [8] | Potency [9] | Potency [10] | Potency [11] | Potency [12] | Potency [13] | Potency [14] | Potency [16] | Potency [17] | Potency [18] | Potency [19] | Potency [20]

CC1=Nc2ccccc2C1(C)C
inactive: Potency [1] | Potency [2] | Potency [3] | Potency [4] | Potency [5] | Potency [6] | Potency [7] | Potency [8] | Potency [9] | Potency [10] | Potency [11] | Potency [12] | Potency [13] | Potency [14] | Potency [15] | Potency [17] | Potency [19]

Cc1nc2n(c(=O)c1CCN1CCC(c3noc4cc(F)ccc34)CC1)CCCC2
inactive: Potency [1] | Potency [2] | Potency [3] | Potency [4] | Potency [5] | Potency [6] | Potency [7] | Potency [8] | Potency [9] | Potency [10] | Potency [11] | Potency [12] | Potency [13] | Potency [14] | Potency [16] | Potency [17] | Potency [18] | Potency [19] | Potency [20]

O=C(/C=C/c1ccc(O)c(O)c1)O[C@@H](C(=O)O)[C@@H](OC(=O)/C=C/c1ccc(O)c(O)c1)C(=O)O
inactive: Potency [1] | Potency [2] | Potency [3] | Potency [4] | Potency [5] | Potency [6] | Potency [7] | Potency [8] | Potency [9] | Potency [10] | Potency [11] | Potency [13] | Potency [14] | Potency [15] | Potency [17] | Potency [18] | Potency [19] | Potency [20]

CC(=O)Oc1cc2c(s1)CCN(C(C(=O)C1CC1)c1ccccc1F)C2 (stereo not drawn)
inactive: Potency [1] | Potency [2] | Potency [3] | Potency [4] | Potency [5] | Potency [6] | Potency [7] | Potency [8] | Potency [9] | Potency [10] | Potency [11] | Potency [12] | Potency [13] | Potency [14] | Potency [15] | Potency [17] | Potency [19]
